Our source for the Potency, outcome and max response values is PubChem BioAssay (NCATS).

Assay [1] deals with Tyrosine-protein kinase Yes (Homo sapiens) (UniProt P07947). Kind of assay: qHTS for small molecule inhibitors of Yes1 kinase: Primary Screen (AID 686947). Note: nearly all actives have a fitted effect of over 60% in size. Note: potency is the fitted concentration of half-maximal effect. The method, boiled down: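 ADP-Glo luminescence readout; final 4 nM Yes1, 0.1 mM ATP, 0.3 mg/mL poly(E4Y), Tris pH 7.5, MgCl2, DTT, Brij-35. 20 min compound preincubation, 60 min reaction at RT. Normalized to DMSO wells with and without enzyme.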
A general note: Quantitative high-throughput screening tests each substance at several concentrations.

Assay [2] in a line: qHTS for small molecule inhibitors of Yes1 kinase: Counter Assay (AID 686950).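 Note: no kinase present so only ADP-Glo detection of a fixed ADP amount is tested; luminescence from ADP-Glo reporting ADP in a fixed ATP and ADP mixture; series mostly up to about 77 µM; 0% = DMSO wells with ATP plus ADP and -100% = ATP-only wells without ADP.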 In a few lines:
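Enzyme-free detection counter-screen: compounds preincubated 20 min in buffer, then 0.08 mM ATP plus 0.02 mM ADP added for 60 min at room temperature; ADP-Glo luminescence. Buffer 50 mM Tris pH 7.5, 10 mM MgCl2, 150 mM NaCl; normalized to ATP+ADP and ATP-only controls.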

A short description of assay [3]: qHTS Assay for Identifying Gametocytocidal Compounds (AID 743244).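 For max response: % is set by controls: 0 for no effect and ±100 for the full control effect; actives lower the fluorescent signal which means gametocytes are killed.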 Note: potency is the fitted concentration of half-maximal effect. Particulars: P. falciparum 3D7 stage III-V gametocytes, alamarBlue, 72 h; max response: active compounds read low. In a few lines: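 3D7 gametocytes, stages III–V, 20,000/well; cpd 72 h, 37 °C/5% CO2; + alamarBlue 24 h; fluor. Ex 525/Em 598.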
Assay [4] deals with Arylsulfatase A (Homo sapiens) (UniProt P15289). In words: qHTS screen for enhancers of Arylsulfatase A (ASA1): LOPAC Validation Assay (AID 720538). Note: 0% is about no effect. In a few lines:
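Read-out: fluorescence at Ex=525/Em=598 nm after 1N NaOH final stop. Patient fibroblasts carrying ASA-I179S had 48h compound exposure, then 14h room-temperature pNCS hydrolysis (0.5mM final) in lysis buffer. Signal increase = enhanced activity.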

Assay [5] in a line: qHTS for compounds that reverse cellular toxicity of Amyloid beta (A-beta) peptide in yeast: LOPAC Validation Assay (AID 720559).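 Note: plate controls were DMSO for no effect and equimolar ferric chloride plus clioquinol rescue for full effect.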 In a few lines: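 OD600 growth readout after 48 hr at 30 C; A-beta-toxic yeast plus pinned compounds in medium. Normalization: DMSO = negative, equimolar FeCl3 + clioquinol = positive.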
Assay [6] is described as follows: qHTS for Activators of Parkin Expression: LOPAC Validation Assay (NLuc Reporter) (AID 720572;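 note: 0% = DMSO and 100% = positive control compound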). In a few lines: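 Neuronal cells with a Parkin promoter-driven FLuc/NLuc coincidence reporter were treated 24 h at 37 C in 7-point dose response (LOPAC). NLuc luminescence read after FLuc; signals normalized to DMSO and positive control (100%).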
The nature of assay [7]: qHTS for Activators of Parkin Expression: LOPAC Validation Assay (FLuc Reporter) (AID 720573; note: potency is the fitted concentration of half-maximal effect). As to conditions: Cell line, PRKN promoter firefly luciferase reporter. In a few lines:
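FLuc luminescence read-out from a neuronal line expressing a Parkin-promoter-driven coincidence reporter. Cells treated 24 h at 37 C, 5% CO2 with compounds at 7 concentrations; signal increase normalized to DMSO and positive control.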

In assay [8] the target is T1, Hexokinase-4 (Homo sapiens) + Glucokinase regulatory protein (Homo sapiens) (UniProt P35557+Q14397). In words: qHTS assay for inhibitors of recombinant human GCK-GKRP interaction: Diaphorase-coupled assay (AID 743205). In a few lines: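 Resorufin fluorescence (525/590 nm), read each minute over 30 min, reports GCK activity coupled via G6PDH and diaphorase. Reaction: 10 nM GST-GCK, 10 nM FLAG-GKRP, 5 mM glucose, 0.4 mM ATP, 0.15 mM NADP+, 0.1 mM resazurin.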

Assay [9] has as its target T1, Hexokinase-4 (Homo sapiens) + Glucokinase regulatory protein (Homo sapiens). Kind of assay: qHTS assay for inhibitors of recombinant human GCK-GKRP interaction: ADP-Glo assay (AID 743206).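 Note: plate controls were DMSO plus enzyme for no effect and no enzyme for full effect.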 In a few lines:
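GST-GCK and FLAG-GKRP (15 nM each in the dispensed mix, with 2 uM S6P) react with 0.4 mM ATP and 5 mM glucose (final) in Hepes pH 7.6 for 60 min at room temperature. ADP is measured by ADP-Glo luminescence.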

Assay [10] has the same target. Kind of assay: qHTS assay for inhibitors of recombinant human GCK-GKRP interaction: HTRF assay (AID 743207).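 Note: 0% = DMSO with GCK present and -100% = DMSO wells lacking GCK.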 The method, boiled down:
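HTRF read-out (ex 320 nm; 615/665 nm emission) after 60 min RT equilibration of 5 nM GST-GCK, 5 nM FLAG-GKRP, 2 uM S6P, compound and anti-FLAG/anti-GST detection antibodies; signal normalized between DMSO wells with and without GCK.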

SMILES strings stand for the structures. Several values for one entry are separate records, joined by “and”; a condition that tells them apart may be missing. Equal entries are not always repeated. Results filed as inconclusive are left out. Activity calls are given as the source filed them. Calls come from the whole dose curve; as a rule, active = well fitted curve in the direction sought with a large enough effect; inconclusive = small, poorly fitted or top-dose-only effect, or another doubt; inactive = no such curve, though single readings can be large; an effect the other way counts as inactive or inconclusive.

T1 sequence (P35557 whole entry, looked up): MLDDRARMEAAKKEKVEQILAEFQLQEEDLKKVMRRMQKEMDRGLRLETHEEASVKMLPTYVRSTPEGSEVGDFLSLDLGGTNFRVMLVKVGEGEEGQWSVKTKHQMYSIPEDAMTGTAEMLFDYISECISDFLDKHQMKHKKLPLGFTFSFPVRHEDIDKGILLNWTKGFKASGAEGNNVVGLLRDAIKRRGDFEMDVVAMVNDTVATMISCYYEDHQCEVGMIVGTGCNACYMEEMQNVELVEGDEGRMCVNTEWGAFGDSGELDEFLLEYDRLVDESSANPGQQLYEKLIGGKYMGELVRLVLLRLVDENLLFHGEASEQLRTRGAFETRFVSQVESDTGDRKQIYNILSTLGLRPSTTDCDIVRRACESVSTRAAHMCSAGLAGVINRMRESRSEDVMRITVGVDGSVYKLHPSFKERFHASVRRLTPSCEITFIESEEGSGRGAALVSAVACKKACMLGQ
T1 sequence (Q14397 whole entry, looked up): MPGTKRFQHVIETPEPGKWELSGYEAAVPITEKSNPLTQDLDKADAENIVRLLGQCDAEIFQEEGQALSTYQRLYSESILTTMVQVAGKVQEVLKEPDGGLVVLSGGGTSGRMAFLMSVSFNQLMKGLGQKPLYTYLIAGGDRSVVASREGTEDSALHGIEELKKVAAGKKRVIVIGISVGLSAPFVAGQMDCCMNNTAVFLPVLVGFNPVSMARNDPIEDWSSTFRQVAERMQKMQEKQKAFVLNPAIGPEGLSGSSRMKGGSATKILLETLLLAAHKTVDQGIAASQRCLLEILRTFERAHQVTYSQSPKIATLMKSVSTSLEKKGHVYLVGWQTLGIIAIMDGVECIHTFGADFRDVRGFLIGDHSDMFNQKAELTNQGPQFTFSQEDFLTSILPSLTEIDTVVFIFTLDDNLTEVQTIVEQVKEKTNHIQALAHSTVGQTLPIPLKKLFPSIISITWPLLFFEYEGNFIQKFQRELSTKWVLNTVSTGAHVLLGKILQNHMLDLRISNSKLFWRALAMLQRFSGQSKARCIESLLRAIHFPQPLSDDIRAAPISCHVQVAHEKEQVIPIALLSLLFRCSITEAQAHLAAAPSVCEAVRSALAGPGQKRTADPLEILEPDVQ
Chain of Tyrosine-protein kinase Yes (Homo sapiens) (P07947 whole entry, looked up): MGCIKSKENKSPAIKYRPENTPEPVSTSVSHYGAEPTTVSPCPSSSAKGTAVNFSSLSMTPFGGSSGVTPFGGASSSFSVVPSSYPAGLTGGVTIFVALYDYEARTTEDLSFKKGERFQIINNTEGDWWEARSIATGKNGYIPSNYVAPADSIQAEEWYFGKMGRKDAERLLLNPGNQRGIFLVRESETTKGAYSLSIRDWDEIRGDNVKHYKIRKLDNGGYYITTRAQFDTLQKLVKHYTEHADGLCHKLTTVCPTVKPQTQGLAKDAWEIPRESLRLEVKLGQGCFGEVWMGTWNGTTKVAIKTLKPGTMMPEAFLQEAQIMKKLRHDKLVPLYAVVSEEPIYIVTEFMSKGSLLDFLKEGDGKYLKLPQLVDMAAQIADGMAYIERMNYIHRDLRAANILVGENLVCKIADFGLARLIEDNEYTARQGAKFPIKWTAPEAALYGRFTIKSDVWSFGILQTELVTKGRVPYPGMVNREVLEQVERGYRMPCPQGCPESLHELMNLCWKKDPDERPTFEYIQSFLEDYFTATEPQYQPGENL
Chain of Arylsulfatase A (Homo sapiens) (P15289 whole entry, looked up): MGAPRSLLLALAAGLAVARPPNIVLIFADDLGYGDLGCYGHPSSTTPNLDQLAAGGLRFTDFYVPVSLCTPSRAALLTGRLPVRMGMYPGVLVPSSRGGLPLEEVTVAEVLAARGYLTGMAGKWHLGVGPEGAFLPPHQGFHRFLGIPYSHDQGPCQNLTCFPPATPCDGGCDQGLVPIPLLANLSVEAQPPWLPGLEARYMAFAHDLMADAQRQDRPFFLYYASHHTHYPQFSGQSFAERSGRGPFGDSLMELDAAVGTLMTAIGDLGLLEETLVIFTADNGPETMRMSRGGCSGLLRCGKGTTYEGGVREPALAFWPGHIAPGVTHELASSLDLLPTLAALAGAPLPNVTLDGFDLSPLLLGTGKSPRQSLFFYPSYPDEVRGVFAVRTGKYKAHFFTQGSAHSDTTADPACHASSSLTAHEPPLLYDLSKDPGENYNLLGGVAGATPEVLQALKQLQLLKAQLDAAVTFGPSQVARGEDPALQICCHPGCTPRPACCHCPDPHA

On to `Cc1ccc(-c2ncn(-c3ccc(Nc4nccc(-c5cccc(N6CCOCC6)c5)n4)cc3)n2)cn1`, for which the Potency in assay [1] is 12.2 µM (active); in assay [3], 11.8 µM (active). The molecule was called inactive in [2].

Turning to `Nc1cc(C(F)(F)F)c(-c2cc(N3CCOCC3)nc(N3CCOCC3)n2)cn1`, in [1], the Potency result is “inactive”. Also, in assay [2], the call was inactive. For the same molecule, the max response in assay [3] was -15.2% (inactive).

Take `c1cc(-c2cnn3cc(-c4ccc(OCCN5CCCCC5)cc4)cnc23)ccn1`: the result in assay [2] was inactive.

With `CN1CCC(CNc2ccc3ncc(-c4cccc(OC(F)(F)F)c4)n3n2)CC1`, the Potency in assay [1] is 0.0972 µM (active); in assay [3], 9.35 µM (active). For the same molecule, the call in assay [2] was inactive.

In the case of `C#Cc1cccc(Nc2ncnc3cc(OC)c(OCCCCCCC(=O)NO)cc23)c1`, the results for the Potency in assay [1] and in assay [3] were 1.73 µM (active) and 1.71 µM (active), respectively. The call in [2] was inactive.

With `c1ccc2c(CCNc3ccc(Nc4ccncc4)cc3)c[nH]c2c1`, in assay [1], the Potency entry was “inactive”. In addition, the outcome in [2] was inactive. Further, in [3], the Potency is 9.35 µM (active).

With `CC(C)(O)CCc1ccc(OCc2cc(-c3cccc(OC(F)F)c3)c3ncccc3c2)cc1`, in assay [1], the Potency result is “inactive”. For the same molecule, in assay [2], the call was inactive. Moreover, the max response in assay [3] was 9.3% (inactive).

Regarding `Cc1cnc(-c2cnc(NCCNc3ccc(C#N)cn3)nc2-c2ccc(Cl)cc2Cl)[nH]1`, the Potency entry in [1] is “inactive”. Further, in assay [2], the outcome was inactive. Moreover, the max response in assay [3] was 11.2% (inactive).

Take `Nc1nc(Nc2ccc(S(N)(=O)=O)cc2)nn1C(=O)c1c(F)cccc1F`: the figures for the Potency in assay [1] and in [3] were 0.772 µM (active) and 11.8 µM (active), respectively. Further, the result in [2] was inactive.

In the case of `Nc1ccccc1NC(=O)c1ccc(CNC(=O)OCc2cccnc2)cc1`, the Potency in assay [1] is 15.4 µM (active). Moreover, the molecule was classed as inactive in [2]. In addition, the max response in assay [3] is -2.71% (inactive).

As for `Cc1cn2c(-c3cn[nH]c3)cnc2c(Nc2ccc(C(=O)N3CCNCC3)cc2F)n1`, the figures for the Potency in assay [1] and in [3] were 21.8 µM (active) and 23.5 µM (active), respectively. The molecule was called inactive in assay [2].

`Nc1nccc(Oc2ccc(NC(=O)c3c[nH]cc(-c4ccc(F)cc4)c3=O)cc2F)c1Cl`: in assay [1], the Potency was 48.7 µM (active). Further, the outcome in assay [2] was inactive. Besides, in [3], the max response was -5.48% (inactive).

Take `COc1cc2nccc(Oc3ccc(NC(=O)C4(C(=O)Nc5ccc(F)cc5)CC4)cc3)c2cc1OC`: in [1], the Potency was 1.09 µM (active). Besides, the call in assay [2] was inactive. Also, in assay [3], the max response was 4.76% (inactive).

`O=C(NCCCNc1nc(Nc2cccc(NC(=O)N3CCCC3)c2)ncc1I)c1cccs1`: in assay [1], the Potency is 1.37 µM (active) and 1.22 µM (active). Moreover, the outcome in assay [2] was inactive. In addition, the max response in [3] was -18.4% (inactive) and -12.2% (inactive).

Regarding `CC(=O)OCC(=O)[C@@]1(O)[C@H](C)C[C@H]2[C@@H]3C=C(C)C4=Cc5c(cnn5-c5ccccc5)C[C@]4(C)[C@@H]3[C@@H](O)C[C@@]21C`, the Potency entry in [1] was “inactive”. Further, the molecule was called inactive in assay [2]. Moreover, in assay [3], the max response is -18.2% (inactive).

With `COc1cccc2nc(-c3cccs3)nc(NN3C(=O)C=C(C)C3=O)c12`, the Potency entry in [1] was “inactive”. Moreover, in assay [2], the call was inactive. In addition, in assay [3], the max response is 19.8% (inactive).

Regarding `CN(c1ncccc1CNc1nc(Nc2ccc3c(c2)CC(=O)N3)ncc1C(F)(F)F)S(C)(=O)=O`, the Potency in assay [1] was 0.194 µM (active). Moreover, the call in assay [2] was inactive. Also, the max response in assay [3] was 3.79% (inactive).

`Cn1c2cc(S(C)=O)sc2c2cnn(Cc3cccc(N)c3)c(=O)c21` (centres undefined): the Potency entry in [1] was “inactive”. Also, the molecule was classed as inactive in [2]. Moreover, the max response in [3] was 8.65% (inactive).

In the case of `C1Cc2[nH]nc(-c3nn[nH]n3)c2C1`, in assay [1], the Potency entry is “inactive”. In addition, the outcome in [2] was inactive. Besides, in assay [3], the max response was 38.3% (inactive).

For `CC=C1NC(=O)[C@H]2CSSCCC=C[C@H](CC(=O)N[C@H](C(C)C)C(=O)N2)OC(=O)[C@H](C(C)C)NC1=O`, the Potency result in [1] is “inactive”. Moreover, the molecule was called inactive in assay [2]. Also, in assay [3], the Potency is 0.59 µM (active).

For the molecule `C=CC(=O)Nc1cccc(Oc2nc(Nc3ccc(N4CCN(C)CC4)cc3OC)ncc2Cl)c1`, the Potency in assay [1] was 4.87 µM (active); in assay [3] it was 14.8 µM (active). The molecule was classed as inactive in [2].

Consider `COc1ccc(CC2SC(=O)NC2=O)cc1C(=O)NCc1ccc(C(F)(F)F)cc1` (centres undefined), for which, in [1], the Potency result was “inactive”. Besides, the molecule was classed as inactive in assay [2]. Besides, the max response in [3] is 16.4% (inactive).

Take `COc1cc2ncn(-c3cc(OCc4ccccc4C(F)(F)F)c(C(N)=O)s3)c2cc1OC`: the Potency entry in assay [1] is “inactive”. Also, in assay [2], the molecule was called inactive. The max response in [3] is 18.7% (inactive).

`O=c1c2ccccc2nc2n1CCc1c-2[nH]c2ccccc12`: the result in assay [4], in assay [5], in assay [6], in [8], in [9] and in assay [10] was inactive. Further, the Potency in [7] was 0.82 µM (active).
